Compound activity: PubChem BioAssay, National Center for Advancing Translational Sciences (NCATS)
Only some compounds are listed: those with a hit (about 2.5% of all), similar ones and a draw of the others.
FH mod – Identification of activators of human fumarate hydratase by quantitative high-throughput screening; Fumarate hydratase, mitochondrial (Homo sapiens), P07954; FH coupled MDH/diaphorase resazurin fluorescence, 15 min; Potency, µM (titrated, usually from 79.9 µM), actives largely listed as inhibitors; actives 0.22% (n = 54,000); AID 1347055, 2019; also: the screen sought activators but most active calls are inhibition curves; nearly all actives have a fitted effect of over 45% in size
GALK inh – qHTS Assay for Inhibitors of Human Galactokinase (GALK): NCGC Sytravon Library Screen | P51570 | recombinant GALK, Kinase-Glo ATP luminescence, 1 h | Potency, µM (titrated, usually from 57.5 µM), hits mostly inhibitors | 44,000 tested, under 10 active | AID 1347072, 2019
Target sequence (P51570 whole entry, looked up): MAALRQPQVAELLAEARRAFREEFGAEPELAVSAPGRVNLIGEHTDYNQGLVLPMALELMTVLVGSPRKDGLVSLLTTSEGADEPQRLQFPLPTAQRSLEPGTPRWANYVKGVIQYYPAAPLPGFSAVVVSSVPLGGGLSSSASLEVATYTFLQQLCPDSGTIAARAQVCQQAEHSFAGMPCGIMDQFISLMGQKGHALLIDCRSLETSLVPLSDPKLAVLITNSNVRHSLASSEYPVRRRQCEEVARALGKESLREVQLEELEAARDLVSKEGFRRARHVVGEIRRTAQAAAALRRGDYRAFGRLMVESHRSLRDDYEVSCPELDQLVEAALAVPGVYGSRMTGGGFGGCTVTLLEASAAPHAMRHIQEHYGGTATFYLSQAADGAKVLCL
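Luminescent ATP-depletion readout (Kinase-Glo Plus) after 1 h room-temperature incubation of human GALK (5 nM) with galactose 100 µM and ATP 35 µM, pH 8.0 HEPES/Mg2+ buffer; compounds tested in qHTS format.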
HTT prom inh – Primary qHTS for Identification of Small Molecule Inhibitors of Huntingtin Promoter Activity. HEK293 HTT promoter firefly luciferase reporter, 24 h. Potency, µM (titrated, usually from 57.5 µM), actives largely listed as inhibitors. actives 0.93% (n = 48,000); also: nearly all actives have a fitted effect of over 50% in size
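Firefly luciferase readout (Dual-Glo, 10 min RT) after 24 h, 37 °C compound exposure (final up to 57.5 uM) of HEK293 reporter cells cultured 24 h beforehand; PTC124 at 50 uM final as control inhibitor; activity scaled vehicle 0%, zero RLU -100%.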
NTMT1 inh – Primary qHTS for Inhibitors of N-terminal methyltransferase 1 (NTMT1): MTaseGlo Assay; N-terminal Xaa-Pro-Lys N-methyltransferase 1 (Homo sapiens), Q9BV86; NTMT1 MTase-Glo SAH luminescence, purified enzyme; Potency, µM (titrated, usually from 114 µM), most hits filed as inhibitors; actives 2.5% (n = 59,000); AID 1645870, 2021; also: nearly all actives have a fitted effect of over 65% in size
Target sequence (Q9BV86 whole entry, looked up): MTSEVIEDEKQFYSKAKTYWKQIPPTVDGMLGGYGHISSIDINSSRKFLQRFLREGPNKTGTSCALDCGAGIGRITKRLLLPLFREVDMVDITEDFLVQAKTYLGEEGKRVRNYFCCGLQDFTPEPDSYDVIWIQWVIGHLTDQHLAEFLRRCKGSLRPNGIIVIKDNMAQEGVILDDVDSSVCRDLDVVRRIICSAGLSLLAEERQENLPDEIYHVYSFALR
HTT-AS promoter – Primary qHTS for Identification of Small Molecule Activators of Huntingtin-Antisense Promoter Activity. HEK293 HTT-AS promoter firefly luciferase reporter, 24 h; response scale: percent change from vehicle, -100% = no light. Potency, µM (series often up to 57.5 µM), hits mostly activators. actives 0.24% (n = 48,000). AID 1508624, 2021; also: nearly all actives have a fitted effect of over 55% in size
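HEK293 cells carrying firefly luciferase reporters were seeded at 2,500 per well in Opti-MEM and cultured for 24 h. They were then treated with compounds at up to 57.5 uM final for 24 h at 37 degrees C before Dual-Glo luminescence readout.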
Numbers stand for hits; [ ] = remark or other dose. Calls follow the shape of the dose curve; as a rule, active = well fitted curve in the direction sought with a large enough effect; inconclusive = small, poorly fitted or top-dose-only effect, or another doubt; inactive = no such curve, though single readings can be large; an effect the other way counts as inactive or inconclusive.

`COc1ccc(CCNC(=O)Cn2nc(C)c3c(C)n(-c4ccc(C)cc4)nc3c2=O)c(OC)c1` gave FH mod inactive, GALK inh inactive, HTT prom inh 2.5µM, NTMT1 inh 45µM and HTT-AS promoter inactive.
For CC(=O)c1c(C)oc2ccc(N(C(=O)Oc3ccccc3)S(=O)(=O)c3ccccc3)cc12 the results were FH mod inactive, GALK inh inactive, HTT prom inh inactive, NTMT1 inh inactive and HTT-AS promoter inactive.
CC[C@@H](C)[C@H]1C(=O)O[C@H](C(C)C)C(=O)N(C)[C@@H](C(C)C)C(=O)O[C@H](C(C)C)C(=O)N(C)[C@@H](C(C)C)C(=O)O[C@H](CC(C)C)C(=O)N1C was read as FH mod inactive and NTMT1 inh inactive[12.6 µM].
`CC(=O)c1ccc(N2CCN(C(=O)C3CCN(S(=O)(=O)c4c(C)noc4/C=C/c4ccc(C)cc4)CC3)CC2)cc1` gave FH mod inconclusive, GALK inh inactive, HTT prom inh inconclusive, NTMT1 inh inactive and HTT-AS promoter inactive.
`COc1ccc(NS(=O)(=O)c2ccc3c(c2)CC(C)N3C(=O)C2CCC2)cc1OC` (stereo unspecified) gave FH mod inactive, GALK inh inactive, HTT prom inh 1.8µM, NTMT1 inh inactive and HTT-AS promoter inactive.
Screening CS(=O)(=O)c1ccc(C(=O)OCC(=O)N2CCN(Cc3ccccc3)CC2)cc1[N+](=O)[O-] returned NTMT1 inh inactive.
CCOc1ccc(OCc2ccc(C(=O)Nc3cc(OC)c(OC)c(OC)c3)o2)cc1 was read as FH mod inactive, GALK inh inactive, HTT prom inh inactive, NTMT1 inh inactive and HTT-AS promoter inactive.
CCOC(=O)c1oc2c(c1C)-c1nn(Cc3ccc(Cl)cc3)cc1CC2 was read as FH mod 32µM[activator], GALK inh inactive, HTT prom inh inconclusive, NTMT1 inh inactive and HTT-AS promoter inactive.
COc1ccc(N2CCN(C(=O)Cc3coc4ccc(C)cc34)CC2)cc1 was read as FH mod inactive, GALK inh inactive, HTT prom inh inactive, NTMT1 inh inactive and HTT-AS promoter inactive.
For CCOc1ccc(S(=O)(=O)N(C(C)=O)c2ccc3oc(C)c(C(=O)OC)c3c2)cc1 the results were FH mod inconclusive, GALK inh inactive, HTT prom inh 2.5µM, NTMT1 inh inactive and HTT-AS promoter inactive.
Screening Cc1cccc(-c2nc3c(cnn3-c3ccccc3)c(=O)n2-c2ccc(Br)cc2)c1 returned FH mod inactive, GALK inh inactive, HTT prom inh inactive, NTMT1 inh 89µM and HTT-AS promoter inactive.
For Nc1ccc(-c2ccnc(NCCCNC(=O)c3c(Cl)cccc3Cl)n2)cc1 the results were FH mod inactive and NTMT1 inh inconclusive.
Screening Cc1c(C)n(Cc2ccccc2)c2ccc(C(=O)NCCc3ccccc3Cl)cc12 returned FH mod inactive, GALK inh inactive, HTT prom inh inactive, NTMT1 inh inactive and HTT-AS promoter inactive.
O=C(c1cc2ccc3cccnc3c2[nH]1)N1CCN(c2cccc(Cl)c2)CC1 was read as FH mod inactive, GALK inh inactive, HTT prom inh inconclusive, NTMT1 inh inactive and HTT-AS promoter inactive.
Screening CC(C)(O)c1ccc2c(c1)C(O)C[C@H]1[C@](C)(C(=O)O)CCC[C@]21C (stereo partly specified) returned FH mod inactive and NTMT1 inh inactive.
For CCOc1ccc(-c2cn3c(n2)sc2cc(C(=O)NCCCN4CCCCC4)ccc23)cc1 the results were FH mod inactive, GALK inh inactive, HTT prom inh inconclusive, NTMT1 inh 50µM and HTT-AS promoter inactive.
Screening C[C@H]1C(=O)N2c3ccccc3[C@@]3(O)C[C@@H]4C(=O)N[C@](C)(c5nc6ccccc6c(=O)n54)N1[C@@H]23 returned FH mod inactive and NTMT1 inh inactive.
For CN(C)c1ccc(C(CNS(=O)(=O)c2ccc(F)cc2)N2CCCC2)cc1 (stereo unspecified) the results were FH mod inactive, GALK inh inactive, HTT prom inh inactive, NTMT1 inh 89µM and HTT-AS promoter inactive.
Nc1c(-c2ccncc2)cc[nH]c1=O was read as NTMT1 inh 79µM.
Screening Fc1cccc(CNc2nc(-c3ccccc3C(F)(F)F)nc3ccccc23)c1 returned NTMT1 inh inactive.
Screening CN1CCC(c2c(O)cc(O)c3c(=O)cc(-c4ccccc4Cl)oc23)C1CO (stereo unspecified) returned FH mod inactive and NTMT1 inh 50µM.
For CCC(=O)N1c2ccc(S(=O)(=O)N3CCN(c4ccccc4Cl)CC3)cc2CC1C (stereo unspecified) the results were FH mod inactive, GALK inh inactive, HTT prom inh inconclusive, NTMT1 inh 89µM and HTT-AS promoter inactive.
Nc1nc(SCc2ccc([N+](=O)[O-])cc2)c2ncn([C@@H]3O[C@H](CO)C(O)[C@H]3O)c2n1 (stereo partly specified) was read as FH mod inactive.
Cc1cccc(NC(=O)c2oc3c(c2C)-c2[nH]ncc2CC3)c1C was read as FH mod inactive, GALK inh inactive, HTT prom inh inactive, NTMT1 inh inactive and HTT-AS promoter inconclusive.
`CN(C)c1cc(NC(=O)CNC(C)(C)C)c(O)c2c1C[C@@H]1C[C@H]3[C@H](N(C)C)C(=O)C(C(N)=O)=C(O)[C@@]3(O)C(=O)C1=C2O` gave FH mod inactive, HTT prom inh inactive, NTMT1 inh 40µM and HTT-AS promoter inactive.
`COC(=O)c1c(C)oc2ccc(N(C(=O)c3ccncc3)S(=O)(=O)c3cc(C)ccc3C)cc12` gave FH mod inactive, GALK inh inactive, HTT prom inh 28µM, NTMT1 inh inactive and HTT-AS promoter inactive.
`Cc1cccc(N2CCN(C(=O)C3CCN(S(=O)(=O)c4c(C)noc4C)CC3)CC2)c1C` gave FH mod inactive, GALK inh inactive, HTT prom inh 14µM, NTMT1 inh inconclusive and HTT-AS promoter inactive.
For Cc1ccc(NC(=O)c2oc3c(c2C)-c2[nH]ncc2CC3)c(Cl)c1 the results were FH mod inactive, GALK inh inactive, HTT prom inh inactive, NTMT1 inh inconclusive and HTT-AS promoter 2.2µM.
`COc1cc(Cl)c(NS(=O)(=O)c2ccc3c(c2)CC(C)N3C(=O)C2CCC2)c(OC)c1` (stereo unspecified) gave FH mod inactive, GALK inh inactive, HTT prom inh 8.9µM, NTMT1 inh inactive and HTT-AS promoter inactive.
`COC(=O)c1c(C)oc2ccc(N(C(=O)c3ccncc3)S(=O)(=O)c3ccc(Br)cc3)cc12` gave FH mod inactive, GALK inh inactive, HTT prom inh inconclusive, NTMT1 inh inactive and HTT-AS promoter inactive.
